Screens from PubChem BioAssay.
Tb PYK inh: inhibitors of Trypanosoma brucei pyruvate kinase | Q57TT1 | TbPYK enzyme, Kinase-Glo Plus ATP luminescence, 45 min | Potency, µM (series often up to 76.8 µM), for inactives: top-dose activity, negative = inhibition, most hits filed as inhibitors | 0.12% of 410,000 active; also: potency is read from the fitted curve at half-maximal effect; % is scaled to controls: 0 for no effect and ±100 for the full control effect; nearly all actives have a fitted effect of over 50% in size
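T. brucei PYK with substrate was exposed to pin-transferred compounds across a concentration series, then started with 130 uM ADP (final). After 45 min at room temperature, Kinase-Glo Plus luminescence was read, normalized and curve-fitted.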
RE007 growth inh: less growth of the S. pombe RE007 Vpr strain | S. pombe RE007 Vpr strain, BacTiter-Glo ATP luminescence, 24 h | Potency, µM (titrated, usually from 92.2 µM), without a hit: top-dose activity change, negative = less growth, usual class: inhibitors | 0.21% of 360,000 active | AID 651644; active = well fitted falling curve with a large enough effect; also: potency is read from the fitted curve at half-maximal effect; % is scaled to controls: 0 for no effect and ±100 for the full control effect; nearly all actives have a fitted effect of over 50% in size
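Fission yeast RE007 carrying one integrated HIV-1 vpr copy, seeded at OD 0.01 in PMG+AL medium with 23 nL pinned compound. Grown 24 h at 30 degrees; viability read by BacTiter-Glo luminescence after 5 min.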
Shiga inhibitor: blocks Shiga toxin action in Vero cells | AID 2315 | 9.2% of 290,000 active | Vero cells, Shiga toxin protein synthesis inhibition reporter | inhibition, % at 38.7 µM; in the data active = inhibition mostly above about 28%, no sharp cut-off; inactive = mostly below about 43%; also: 0% is about no effect
LmPK inh: inhibitors of Leishmania mexicana pyruvate kinase | Q27686 | purified LmPK, Kinase-Glo ATP luminescence, 1 h | Potency, µM (top dose mostly 57.5 µM), without a hit: at the highest dose activity change, negative = inhibition, usual class: inhibitors | 0.37% of 290,000 active | AID 1721; also: potency is read from the fitted curve at half-maximal effect; % is scaled to controls: 0 for no effect and ±100 for the full control effect
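0.1 nM LmPK, 0.5 mM PEP, 0.1 mM ADP; 50 mM imidazole pH 7.2, 7 mM MgCl2, 50 mM KCl; 1 h RT. Kinase-Glo luminescence readout, normalized to no-enzyme (full inhibition) and uninhibited wells.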
FBPA Giardia inh: inhibitors of Giardia lamblia fructose-1,6-bisphosphate aldolase. Potency, µM (highest dose often 59.6 µM), for inactives: at the highest dose activity, negative = inhibition, actives largely listed as inhibitors. purified Giardia FBPA. 0.71% of 290,000 active; also: potency is read from the fitted curve at half-maximal effect; % is scaled to controls: 0 for no effect and ±100 for the full control effect; nearly all actives have a fitted effect of over 55% in size
Target sequence (A8B2U2 whole entry, looked up): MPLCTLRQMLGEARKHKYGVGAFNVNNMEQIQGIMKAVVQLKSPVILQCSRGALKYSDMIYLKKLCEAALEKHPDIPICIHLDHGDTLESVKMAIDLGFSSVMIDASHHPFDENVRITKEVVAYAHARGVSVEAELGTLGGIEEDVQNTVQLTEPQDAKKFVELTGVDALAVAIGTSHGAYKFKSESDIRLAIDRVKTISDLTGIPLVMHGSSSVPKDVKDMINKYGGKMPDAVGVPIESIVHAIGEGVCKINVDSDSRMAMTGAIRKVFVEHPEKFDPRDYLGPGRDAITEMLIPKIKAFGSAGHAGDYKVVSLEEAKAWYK
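40 nM FBPA preincubated 10 min at RT with compound (up to 57.5 uM final), then substrate plus GAPDH/TPI/NAD/arsenate coupling and diaphorase/resazurin added. Fluorescence read after 20 min at RT, 525/598 nm.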
CHX counter: counter-screen for Shiga toxin inhibitors: cycloheximide protein synthesis inhibition; cell reporter, cycloheximide protein synthesis inhibition counterscreen; max response, %; 12% of 300,000 active; AID 2314; in the data active = max response mostly above about 13%, no sharp cut-off; inactive = mostly below about 14%; also: read at 38.3 µM for the half of the compounds with a filed dose; 0% is about no effect
* = called active by the depositor; i = inactive; ? = inconclusive; / = no result shown; + = active, no number; [ ] = dose if it differs, or a comment. Many of the other results were omitted from the sample, so hits are more common in it than they were. Unless noted, calls follow the shape of the dose curve; as a rule, active = well fitted curve in the direction sought with a large enough effect; inconclusive = small, poorly fitted or top-dose-only effect, or another doubt; inactive = no such curve, though single readings can be large; an effect the other way counts as inactive or inconclusive.

SMILES	Tb PYK inh	RE007 growth inh	Shiga inhibitor	LmPK inh	FBPA Giardia inh	CHX counter
CCOc1ccc(NC(=O)CSc2nnc(-c3ccc(C)cc3)c(-c3ccc(C)cc3)n2)cc1	-4.0%	/	/	/	/	/
O=C(NCCCSc1ccccc1)c1cc(Br)ccc1O	-17.4%	?	-20.3	0.9%	/	8.3
N/C(=N\OC(=O)c1cccc2ccccc12)c1cccc([N+](=O)[O-])c1	-1.4%	-6.8%	17.5	1.5%	-6.0%	9.7
Cc1ccc(N/N=C(\C#N)C(=O)c2ccsc2)cc1	-6.5%	-12.2%	54.7	5.8%	-18.4%	21.0*
O=[N+]([O-])c1ccccc1N/N=C/c1cc2ccccc2nc1Cl	1.8%	-0.3%	+	8.0%	4.7%	38.1
CC(=O)N1N=C2c3ccccc3CCC2C1c1ccc(F)cc1 (stereo not given)	-0.1%	17.4%	-9.0	2.3%	6.4%	-0.6
N#Cc1nc(-c2cccc3ccccc23)oc1NCC1CCCO1 (stereo not given)	-1.7%	-8.0%	65.5*	-1.0%	-17.2%	51.7*
CN(C(=O)COC(=O)c1cncc(Br)c1)C1CCCCC1	2.7%	-6.8%	/	/	/	/
Cc1ccc2nc(-c3ccc(NC(=O)CSCC(=O)O)cc3)sc2c1	-4.2%	3.0%	87.5*	5.4%	28.0%	54.9*
CC(=O)N1CCC(N(Cc2ccc(C)o2)C(=O)Nc2cccc(C(F)(F)F)c2)CC1	1.6%	/	/	/	/	/
O=C(Nc1ccc(-c2cn3ccccc3n2)cc1)c1cccs1	-8.6%	-29.8%	54.3*	-17.9%	-5.5%	32.8*
Nc1ccn([C@@H]2O[C@H](CNCC3=CCOc4ccc(O)cc43)[C@@H](O)[C@H]2O)c(=O)n1	-13.3%	11.2%	/	/	/	/
CCOC(=O)c1ccc(NC(=S)N2CCSC2c2ccc(OC)cc2)cc1 (stereo not given)	-2.8%	5.2%	23.4*	7.4%	-6.7%	26.0*
Cc1ccsc1C(=O)Nc1ccc(O)c(-c2nc3ccccc3s2)c1	-1.5%	-2.0%	44.7	-1.1%	-0.1%	18.3*
COc1ccc2c(CNCCc3ccco3)c(C(=O)O)n(Cc3ccc(F)cc3)c2c1	8.1%	/	/	/	/	/
COCCn1c(=O)[nH]c2cc(C(=O)Nc3cccc(C(C)=O)c3)ccc2c1=O	1.4%	-26.2%	1.8	-4.9%	-5.3%	-5.7
O=C1C2=C(C(=O)c3ccccc31)C1O[C@](CCCCN3C(=O)c4ccccc4C3=O)(Cc3c1ccc1ccccc31)O2	/	/	i	1.5%[11.5 µM]	0.9%[12.9 µM]	-0.8
CCCc1cc(=O)[nH]c(SCC(=O)Nc2ccc(Br)cc2Br)n1	4.2%	-1.0%	7.4	1.6%	12.4%	-1.0
COc1ccc2cc(C(N)=O)c(=Nc3ccc(C)cc3)oc2c1	0.2%	8.5%	4.3	10.4%	1.3%	10.1
COc1ccccc1C(=O)Nc1nc2ccccc2s1	?	?	/	0.6%	7.0%	-13.2
COc1ccc(CC2SC(N)=NC2=O)cc1 (stereo not given)	-6.6%	11.0%	/	1.7%	8.6%	0.7
CN(C)c1ccc(/C=C/C(=O)c2ccc3c(c2)OCO3)cc1	-23.6%	?	/	/	/	/
N#Cc1cccc(NC(=O)C2CCN(c3cnccn3)CC2)c1	1.0%	/	/	/	/	/
CCc1nc2sc3c(c2c(=O)o1)CCCC3	-10.3%	6.1%	14.2	0.1%	-19.1%	7.8
CN(C)/C=N/C(=S)Nc1ccc(F)cc1	1.9%	-1.7%	38.1*	-1.8%	-14.0%	24.7*
SMILES	Tb PYK inh	RE007 growth inh	Shiga inhibitor	LmPK inh	FBPA Giardia inh	CHX counter
COc1ccccc1-c1noc(Cn2cc(S(=O)(=O)N3CCCC3)ccc2=O)n1	4.7%	-6.0%	/	/	/	/
CCOC(=O)CSc1nc2cc(C)cc(C)c2cc1C#N	-3.8%	-9.5%	25.0	0.0%	8.7%	13.9*
Cc1ccc(C(=O)NC(=C(Cl)Cl)S(=O)(=O)c2ccc(Cl)cc2)cc1	0.0%	0.4%	87.2*	7.2%	2.6%	47.8*
CC(C)COC(=O)Cn1nnc2sc(-c3ccccc3)cc2c1=O	-2.0%	/	/	/	/	/
S=C(Nc1ccc(-c2nc3ccccc3[nH]2)cc1)Nc1cccnc1	-15.7%	-28.2%	66.1*	-0.3%	-4.4%	61.0*
CC(=O)Nc1cccc(-c2csc(Nc3ccc(Cl)cn3)n2)c1	-2.0%	?	146.5*	3.7%	-4.8%	46.2*
N#C/C(=C\c1ccc([N+](=O)[O-])o1)C(=O)Nc1ccc(F)cc1	-10.1%	?	34.8	0.6%	?	12.8
COc1ccccc1NC(=O)Cn1cc(S(=O)(=O)Cc2ccccc2)c2ccccc21	-3.3%[15.4 µM]	/	/	/	/	/
COc1ccccc1NC(=O)C(=O)c1cn(CC(=O)N2CCCC2)c2ccccc12	5.8%	1.5%	36.6	-8.8%	/	21.8*
CCc1cc2c(=O)n(C(C)C(=O)OC3CCCCC3)cnc2s1 (stereo not given)	-8.9%	18.1%	37.4*	-11.7%	2.9%	41.4*
CC(C)C(=O)Nc1ccc(NC(=O)c2cc3ccccc3o2)cc1	-9.2%	-2.8%	61.8*	0.1%	0.6%	19.2*
COC(=O)C/C=C\[C@@H](C)[C@@H](CO)NS(=O)(=O)c1ccc(C)cc1	/	/	/	/	0.0%[12.9 µM]	/
O=C(Nc1nnc(-c2ccncc2)s1)C1CCCO1 (stereo not given)	5.1%	-19.8%	35.1*	2.1%	-15.4%	17.3*
CC(=O)NCCN1C(=O)S/C(=C\c2cccs2)C1=O	-4.3%	-1.0%	9.6	-2.1%	0.2%	13.8
CCn1nc(C(=O)Nc2ccc(C)c(C)c2)c(Cl)c1Cl	7.0%	-9.5%	-2.0	5.7%	3.6%	13.7
Cc1ccsc1/C=C1\SC(N)=NC1=O	4.3%	-28.6%	25.3	-9.1%	-2.1%	20.1*
Cc1ccc(C(=O)N(c2ccc(C)cc2)S(=O)(=O)c2ccc(Cl)cc2)cc1	3.4%	/	/	/	/	/
Cc1cc(NC2CCCCC2)nc(-c2ccccc2O)n1	4.1%	-11.3%	44.1	3.5%	-25.9%	14.7*
Cc1cc(C(=O)NC(C)C2CCCO2)cs1 (stereo not given)	0.0%	7.9%	32.8	-2.1%	-0.2%	-4.3
C#CCn1c(C)cc(C)c(S(=O)(=O)c2ccccc2)c1=O	1.1%	-11.0%	100.4*	2.9%	3.1%	25.7*
COC(=O)c1ccc2c(=O)[nH]c(CSc3nc(C)cs3)nc2c1	-16.7%	-15.0%	67.3*	-21.3%	-4.6%	27.6*
COc1ccc(NC(=O)CCc2nc3c(C)nn(-c4ccc(C)cc4)c3n(C)c2=O)c(OC)c1	-4.9%	/	/	/	/	/
Cc1cc(C)n(C(=O)CNC(=O)c2ccc(C(C)(C)C)cc2)n1	3.5%	11.7%	24.4	2.0%	-2.2%	34.2*
Cc1ccc(C(C)C)c(OCCSc2nc3ccccc3n2CC(O)CO)c1 (stereo not given)	3.0%	/	/	/	/	/
Cc1cc(Br)c(NC(=O)CN2C(=O)NC3(CCOc4ccccc43)C2=O)c(Br)c1 (stereo not given)	-0.2%	-0.1%	/	/	/	/
O=C(/C=C/c1ccc2c(c1)OCO2)N1CCCCC1	0.5%	-4.8%	45.2*	-0.4%	-5.8%	39.1*
O=C(Nc1nc(-c2ccccc2)ns1)c1cccs1	0.2%	?	67.8*	-15.1%	-16.2%	28.2*
COCCn1c(C)cc(C2=NNC(=NC(C)(C)C)SC2)c1C	-15.2%	5.2%	4.4	4.5%	-20.4%	10.0
